# Compounds with a hit are over-represented: about 15% of the library has one in this group of screens.
# Pf growth 96h – P. falciparum growth inhibition at 96 hour, primary screen for plastid delayed-death inhibitors; P. falciparum luciferase reporter growth, 96 h; Potency, µM (titrated, usually from 28.7 µM), inactives show at the highest dose activity change, negative = inhibition, most hits filed as inhibitors; actives 6.9% (n = 320,000); AID 504834; also: potency is read from the fitted curve at half-maximal effect; % is scaled to controls: 0 for no effect and ±100 for the full control effect
#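 96 h incubation, 37 C, 5% CO2, of luciferase-reporter P. falciparum-infected RBCs (2% hematocrit, 0.05% parasitemia final) with test compounds; endpoint luminescence.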
# Pf growth 48h – inhibits P. falciparum growth in the first generation, 48 h; Potency, µM (titrated, usually from 28.7 µM), without a hit: top-dose activity change, negative = inhibition, most hits filed as inhibitors; actives 5.9% (n = 310,000); AID 504832; P. falciparum luciferase growth in erythrocytes, 48 h; also: potency is read from the fitted curve at half-maximal effect; % is scaled to controls: 0 for no effect and ±100 for the full control effect
#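 Firefly luciferase activity from engineered P. falciparum reports growth; inhibitors lower the luminescent signal. Cultures contained 2% hematocrit erythrocytes at 0.1% final parasitemia.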
# Sm TGR block – S. mansoni TGR enzyme inhibition. Q962Y6. purified TGR, DTNB reduction, TNB absorbance 405 nm. Potency, µM (highest dose often 114 µM), for the others: at the top dose activity change, negative = inhibition, hits mostly inhibitors. actives 3% (n = 360,000); also: potency is read from the fitted curve at half-maximal effect; % is scaled to controls: 0 for no effect and ±100 for the full control effect; nearly all actives have a fitted effect of over 60% in size
#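 First, TGR (20 nM dispensed) and NADPH were mixed with compound. Second, a 15 min room-temperature incubation followed. Third, further NADPH and then DTNB were added to start the reaction. Finally, TNB absorbance was monitored kinetically.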
# HCV inhibitor – HCV inhibition | Huh7.5.1 HCVcc-Cre infection, luciferase reporter, 44 h | Potency, µM (top dose mostly 41.8 µM), inactives show top-dose activity change, negative = inhibition, actives largely listed as inhibitors | AID 651820 | actives 3.4% (n = 340,000); also: potency is read from the fitted curve at half-maximal effect; % is scaled to controls: 0 for no effect and ±100 for the full control effect
#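 After 44 h co-culture of compound, cells and HCVcc-Cre (~0.5 moi), substrate is added for 15 min at room temperature and luciferase measured over 15 sec. Cells were seeded at 1,000/well and pre-cultured 4 h.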
# HCMV inh – blocks human cytomegalovirus replication. HFF cells, HCMV-luciferase reporter, 72 h; hits give low values. activity change, negative = inhibition, % at 57.5 µM. actives 4.5% (n = 410,000). AID 1259415; in the data active = activity change below about -60%; inconclusive = no clear call, values can overlap the other calls; inactive = above about -39%; also: % is scaled to controls: 0 for no effect and ±100 for the full control effect
#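 Screen run at 2 compound doses on HFFs infected with reporter HCMV, MOI 1 PFU/cell. Luciferase activity from cell lysates at 72 h post infection gave inhibition relative to buffer-only and Salinomycin wells.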
# SARS PLP yeast – SARS-CoV PLP inhibition in yeast | S. cerevisiae expressing SARS-CoV PLpro, growth rescue | Potency, µM (doses to about 32.9 µM), inactives show at the top dose activity, positive = growth rescue, most hits filed as activators | actives 0.19% (n = 330,000); calls by dose curve; also: potency is read from the fitted curve at half-maximal effect; 0% is about no effect; nearly all actives have a fitted effect of over 55% in size
# Numbers without * were called inactive; ? = inconclusive; / = no result shown; [ ] = another dose, or the depositor's remark. Unless noted, calls follow the shape of the dose curve; as a rule, active = well fitted curve in the direction sought with a large enough effect; inconclusive = small, poorly fitted or top-dose-only effect, or another doubt; inactive = no such curve, though single readings can be large; an effect the other way counts as inactive or inconclusive.
SMILES,Pf growth 96h,Pf growth 48h,Sm TGR block,HCV inhibitor,HCMV inh,SARS PLP yeast
Cc1cc(NS(=O)(=O)c2ccc(NC(NC(=O)C(C(F)(F)F)C(F)(F)F)(C(F)(F)F)C(F)(F)F)cc2)no1,-14.5%,9.2%,12.6µM*,10.7%,/,-19.8%
COn1c(SCc2ccccc2)nc2ccccc2c1=O,?,?,8.5%,-14.0%,?,-19.4%
Cc1cc(C(=O)NCC(c2ccco2)N(C)C)ccc1[N+](=O)[O-] (configuration not stated),5.8%,-5.4%,-18.9%,-1.1%,7.6,-1.1%
CCn1c(Cc2c(C)[nH]c3ccccc23)nnc1SCC(=O)NCc1ccccc1,?,?,?,16.2%,16.4,-11.5%
CCCCOc1ccc(C(=O)N/C(=C\c2ccc(OC)cc2)C(=O)OCc2ccco2)cc1,44.0%,?,8.5%,-6.9%,36.9,-4.6%
O=C(CSc1n[nH]c(=O)[nH]c1=O)c1ccccc1[N+](=O)[O-],?,-6.7%,44.7µM*,13.6%,0.0,1.4%
O=C(CCCn1c(SCc2cc(=O)n3cc(Cl)ccc3n2)nc2ccccc2c1=O)NCC1CCCO1 (configuration not stated),10.4µM*,6.57µM*,-9.7%,4.5%,?,0.7%
COc1ccc(NC(=O)CN2C(=O)NC3(CCCCCC3)C2=O)cc1Cl,/,/,/,25.1µM*,16.7,10.9%
Cc1ccc(Cn2c(C)c3cnn(CC(=O)N4CCN(c5ccc(F)cc5)CC4)c(=O)c3c2C)cc1,/,/,16.5%,/,?,/
CN(C)S(=O)(=O)c1cccc(NC(=O)CNc2cccc(S(=O)(=O)N3CCCCC3)c2)c1,/,/,/,/,-80.9*,/
Cc1ccc(CC(=O)NC2CCN(Cc3ccccc3)CC2)cc1,0.0%,-10.9%,0.0%,-1.3%,-4.4,?
CC(C)C[C@@H]1Cc2[nH]c(=S)[nH]c(=O)c2[C@H](CCc2ccccc2)O1,/,/,/,/,-18.8,/
COc1ccccc1NS(=O)(=O)c1ccc2ccccc2c1,-11.5%,-1.7%,10.6%,-19.6%,-25.4,-7.5%
Nc1ccc2nc(-c3cccc(-c4nc5ccc(N)cc5[nH]4)c3)[nH]c2c1,0.0%,1.85µM*,4.9%,-21.0%,8.2,2.5%
CC(C)N(CCn1c(SCC(=O)Nc2cccnc2Cl)nc2ccccc2c1=O)C(C)C,5.86µM*,?,-2.6%,?,-17.1,-0.1%
COc1cccc(NC(=O)CC2C(=O)OCCN2Cc2ccccc2)c1 (configuration not stated),/,/,-35.8%,/,9.7,/
CN(C)CCCn1c(SCC(=O)Nc2nc(-c3cccc(Br)c3)cs2)nc2ccccc2c1=O,?,?,11.5%,10µM*,?,-0.7%
CC(C)Oc1ccc(C(=O)N2CCCc3ccccc32)cc1,4.5%,?,-11.2%,-4.1%,40.8,-12.5%
COC(=O)CCCC1=CC2=CC(=O)C(C)(OC(=O)c3cccs3)C(=O)C2=CN1Cc1ccco1 (configuration not stated),?,?,35.5µM*,-12.1%[8.37 µM],-2.5,2.0%
Cc1cccc(NC(=O)Cn2cc(S(=O)(=O)c3ccc(F)cc3)c(=O)c3cc4c(cc32)OCO4)c1,/,/,-4.6%,/,10.0,/
Cc1ccc(/C(N)=N/OC(=O)c2ccc(C)cc2Cl)cc1,1.7%,-57.6%,-4.9%,?,-79.3*,-86.4%
Cc1ccc(C(=O)NCC(=O)OC(C)C(=O)Nc2ccc(N3CCOCC3)cc2)s1 (configuration not stated),15.5%,8.8%,12.0%,12.1%,20.0,0.3%
O=C(NCc1ccc(F)cc1)C1CCN(S(=O)(=O)c2ccc(Br)s2)CC1,?,9.28µM*,-3.7%,?,-38.2,-2.2%
Cc1cc(C)c(NS(=O)(=O)c2cccc3cccnc23)c(C)c1,-22.3%,?,9.2%,11.0%,-27.0,-4.7%
CCCn1cc(CN2CCC(Cc3ccccc3)(C(=O)OCC)CC2)c(C)n1,10.4µM*,0.0%,-0.5%,-18.7%,?,-0.9%
SMILES,Pf growth 96h,Pf growth 48h,Sm TGR block,HCV inhibitor,HCMV inh,SARS PLP yeast
Nc1c(C(=O)NCc2ccccc2)nnn1Cc1cccc(Br)c1,/,/,-6.3%,/,-27.2,/
CC(=O)Nc1nc(C)c(-c2csc(Nc3cccc([N+](=O)[O-])c3)n2)s1,0.828µM*,/,-16.5%,?,-9.0,5.4%
CCC(CC)C(=O)Nc1c2c(nn1-c1ccc(OC)cc1)CS(=O)C2 (configuration not stated),0.0329µM*,/,3.0%,6.9%,-18.4,-3.5%
COC(=O)c1cnn(-c2ccc(C(=O)Nc3cccc(C(C)=O)c3)cc2)c1N,?,?,3.8%,/,-5.7,-4.1%
COc1ccc(NC(=S)N(CCN(C)C)C(C)c2ccco2)cc1Cl (configuration not stated),10.4µM*,-13.0%,0.8%,?,?,1.4%
CCCCCCC1CC(=CN(C)C)C(=O)O1 (configuration not stated),/,/,/,/,-36.9,/
CC1(C)OC(=O)C(=CNC(CCC(N)=O)C(=O)O)C(=O)O1 (configuration not stated),11.5%,-9.0%,-6.2%,22.8%,47.0,-0.1%
CC(C)Oc1cccc(NC(=O)C2CCN(S(=O)(=O)Cc3ccccc3)CC2)c1,/,/,-9.9%,/,-4.6,/
CCCOc1ccc(N2C(=O)CC(NNC(=O)c3ccc(COc4ccccc4)o3)C2=O)cc1 (configuration not stated),18.2%,?,?,-7.1%,-3.3,4.0%
O=C(NC1CCCCC1)c1ccc(Br)o1,188.3%,7.1%,-0.5%,-9.9%,8.0,4.0%
CC(=O)n1cc([C@@H]2C=C(C(=O)Nc3ccccc3)O[C@H](OCc3ccc(CO)cc3)C2)c2ccccc21,5.86µM*,?,7.3%,?,30.1,0.6%
Cc1ccc(CCNC(=O)Cn2nc(-c3ccc(C)cc3)ccc2=O)cc1,/,/,-0.1%,/,?,/
COC(=O)c1ccc(/C=C/c2c(-c3ccsc3)sc3ccccc23)cc1,?,?,-25.5%,10µM*,-3.7,-3.7%
CCOC(=O)c1c(C)nc(-c2ccccc2)nc1N,10.4µM*,184.7%,3.7%,?,343.6,1.3%
Clc1ccccc1-c1nnc2n1-c1ccccc1SC2,?,?,4.4%,-6.1%,5.5,-1.5%
Cc1ccc(OCc2nc(-c3ccc(C(=O)N4CCN(c5ccccc5F)CC4)cc3)oc2C)cc1,/,/,0.9%,/,-5.1,/
CCOC(=O)C1=C(Nc2cccc(Cl)c2)OCC1=O,9.28µM*,-26.1%,-0.1%,-2.8%,-28.5,-10.8%
COc1ccc(S(=O)(=O)NCc2ccc(C(=O)N3CCN(Cc4ccccc4)CC3)cc2)cc1,29.1%,-1.5%,-19.5%,31.6µM*,?,-2.5%

# Screens as filed in PubChem.
